A short description of assay [1]: sensitizers of A549 cells to miR-34 induction, primary screen, imaging, A549 dox-inducible miR-34, nuclei and caspase counts (AID 1347080;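 active means compounds whose cell count with miR-34 switched on is under 0.7 times the count with it off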). As to conditions: A549 miR-34 inducible, Hoechst nuclei count, 48 h.
The nature of assay [2]: viability rescue of complex I mutant cybrids, primary screen, cell-based, galactose medium, ATP luminescence (AID 1645843).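 Further: positive z means more ATP and so rescue of galactose-driven cybrid death.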 Conditions: complex I mutant cybrid cells, 72 h, stronger effect = higher value.
Assay [3] concerns the target NAD(+) hydrolase SARM1 (Homo sapiens) (UniProt Q6SZW1). Put plainly: SARM1 TIR NADase inhibitors, cell lysate, NAD-Glo luminescence (AID 1508614;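 active means compound whose remaining NAD level is above about 45 nM, limit read from the data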). Conditions: SAM-TIR HEK293T lysate NADase, at 1 µM, stronger effect = higher value.
For assay [4], the target named is Mitogen-activated protein kinase 7 (Homo sapiens) (UniProt Q13164). Put plainly: ERK5 transactivation activators in reporter cells, primary screen, cell-based, HTS (AID 1508626;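 active means luciferase signal above three times the same-plate solvent-only control wells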;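 further: luciferase driven by Gal4-ERK5 fusion binding five Gal4 sites before minimal TATA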). As to conditions: HeLa Gal4-ERK5 transactivation, 18 h, at 5 µM, stronger effect = higher value.
Sequence of Mitogen-activated protein kinase 7 (Homo sapiens) (Q13164 whole entry, looked up, the tested form may be a part): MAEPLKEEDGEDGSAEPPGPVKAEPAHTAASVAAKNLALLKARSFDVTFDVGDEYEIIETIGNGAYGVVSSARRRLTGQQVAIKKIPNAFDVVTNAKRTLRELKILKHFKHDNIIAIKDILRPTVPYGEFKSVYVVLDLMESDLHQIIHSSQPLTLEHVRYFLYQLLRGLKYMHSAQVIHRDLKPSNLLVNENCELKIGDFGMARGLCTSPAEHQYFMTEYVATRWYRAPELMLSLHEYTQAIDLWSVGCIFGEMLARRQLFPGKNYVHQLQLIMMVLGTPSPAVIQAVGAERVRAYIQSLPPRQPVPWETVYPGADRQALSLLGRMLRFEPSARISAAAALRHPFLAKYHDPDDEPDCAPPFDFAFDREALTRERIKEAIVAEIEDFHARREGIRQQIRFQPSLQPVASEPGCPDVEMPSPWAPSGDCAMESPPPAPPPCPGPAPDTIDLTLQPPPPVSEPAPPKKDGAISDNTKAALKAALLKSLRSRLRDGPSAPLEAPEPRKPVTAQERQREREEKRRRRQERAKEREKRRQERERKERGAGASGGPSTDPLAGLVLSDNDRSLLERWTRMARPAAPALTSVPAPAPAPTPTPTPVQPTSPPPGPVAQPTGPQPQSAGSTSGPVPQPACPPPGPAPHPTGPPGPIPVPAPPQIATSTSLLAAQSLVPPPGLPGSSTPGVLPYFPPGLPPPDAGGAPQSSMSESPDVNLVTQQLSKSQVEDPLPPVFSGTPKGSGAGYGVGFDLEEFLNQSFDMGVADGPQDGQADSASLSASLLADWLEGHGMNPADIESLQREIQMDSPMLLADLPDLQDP
Assay [5] in a line: phospholipid biosynthesis inhibitors in animal cells, primary screen, cell-based, LOPAC library, screen 4 (AID 1347384; call rule not given here). As to conditions: phospholipid biosynthesis inhibition screen, at 10 µM.
Assay [6] can be described thus: survival rescue of mitochondrial mutant cells in low glucose, primary screen, MELAS cybrids, Rieske KO mouse fibroblasts, CellTiter-Glo (AID 1508586;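 active means mean z-score across replicates of 1.96 or higher in either the MELAS or the Rieske mutant cell line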;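 further: z relative to plate mean and SD of compound and empty wells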). On the technique in general: ATP-based viability assays read luminescence as a measure of living cells.
Assay [7] in a line: inhibitors of Cryptococcus chitosan production, flow cytometry, Cibacron Brilliant Red staining (AID 1347148; call rule not given here;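 further: compound exposure lasted three days at 37 degrees C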). As to conditions: Cryptococcus neoformans chitosan, stronger effect = lower value; at 10 µM unless noted. For orientation: A flow cytometer gives signals particle by particle.
The mark [8] stands for this setting: stronger effect = lower value, cell number ratio, induced over uninduced.
[9] abbreviates: measured here: relative caspase fold change +Dox/-Dox.
Setting [10] is: measured here: total cells with miR-34 induction, stronger effect = lower value.
Where [11] appears, read: measured here: total cells without miR-34 induction.
Setting [12] is: MELAS cybrid survival, CellTiter-Glo 48 h, stronger effect = higher value.
The mark [13] stands for this setting: Rieske KO mouse fibroblast survival, CellTiter-Glo 72 h.

The structures appear in SMILES notation. “And” between values parts separate entries of the source, which are not always exact repeats. Equal values may be shown once. The source made the active and inactive calls.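 How the source made its calls, unless noted: active means z-score of at least 1.8 in each of two replicates, scored against plate mean and spread of sample wells; inactive means the rest.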

Sequence of NAD(+) hydrolase SARM1 (Homo sapiens) (Q6SZW1 whole entry, looked up, the tested form may be a part): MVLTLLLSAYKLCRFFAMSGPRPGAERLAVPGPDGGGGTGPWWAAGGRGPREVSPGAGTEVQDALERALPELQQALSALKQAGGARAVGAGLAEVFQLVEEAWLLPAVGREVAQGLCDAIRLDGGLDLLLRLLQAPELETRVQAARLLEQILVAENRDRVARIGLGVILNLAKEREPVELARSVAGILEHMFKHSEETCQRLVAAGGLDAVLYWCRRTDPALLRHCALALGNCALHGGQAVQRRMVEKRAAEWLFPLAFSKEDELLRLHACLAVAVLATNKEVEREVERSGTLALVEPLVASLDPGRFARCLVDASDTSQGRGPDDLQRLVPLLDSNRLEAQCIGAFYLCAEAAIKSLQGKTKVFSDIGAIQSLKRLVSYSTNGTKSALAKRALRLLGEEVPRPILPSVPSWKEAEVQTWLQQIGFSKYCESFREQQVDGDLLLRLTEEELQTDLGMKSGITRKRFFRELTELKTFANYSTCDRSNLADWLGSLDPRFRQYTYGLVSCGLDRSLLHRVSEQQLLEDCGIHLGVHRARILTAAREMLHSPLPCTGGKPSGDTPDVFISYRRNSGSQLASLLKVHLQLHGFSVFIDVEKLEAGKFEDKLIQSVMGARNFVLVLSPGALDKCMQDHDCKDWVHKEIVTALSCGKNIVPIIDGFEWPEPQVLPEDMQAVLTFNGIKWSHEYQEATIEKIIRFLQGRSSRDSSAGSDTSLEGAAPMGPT

Turning to `CCN(CC)CC1CCCCN1CC(=O)N1c2ccccc2C(=O)Nc2cccnc21` (configuration not stated), the fold change was 0.915 (inactive) and 0.926 (inactive) in assay [1] (setting [8]); 1.68 and 0.696 in assay [1] (setting [9]). The cell count was 10100 and 9240 in assay [1] (setting [10]); 11000 and 9980 in assay [1] (setting [11]). For the same molecule, the z-score in assay [2] is 0.18 (inactive) and -0.135 (inactive).
On to `Oc1c(Cl)cc(Cl)cc1Sc1cc(Cl)cc(Cl)c1O`, for which the fold change was 0.771 (inactive) in assay [1] (setting [8]) and 1.86 in assay [1] (setting [9]). The cell count in assay [1] (setting [10]) is 8360; in assay [1] (setting [11]), 10800. Besides, the remaining NAD in assay [3] was 10 nM (inactive). In addition, in assay [4], the luciferase signal was 24 AU (inactive).
In the case of `Nc1c2c(nc3c1CCC3)CCCC2`, the fold change was 1.06 (inactive) in assay [1] (setting [8]) and 2.56 in assay [1] (setting [9]). In addition, the cell count came to 10500 in assay [1] (setting [10]) and 9920 in assay [1] (setting [11]). Moreover, the z-score in assay [2] is -0.465 (inactive).
Regarding `C=C[C@@]1(C)CC(=O)[C@]2(O)[C@@]3(C)[C@@H](O)CCC(C)(C)[C@@H]3[C@H](O)[C@H](OC(C)=O)[C@@]2(C)O1`, the fold change in assay [1] (setting [8]) is 0.943 (inactive); in assay [1] (setting [9]), 1.09. For the same molecule, the values for the cell count in assay [1] (setting [10]) and in assay [1] (setting [11]) were 9780 and 10400, respectively. In addition, in assay [3], the remaining NAD was 10 nM (inactive). In addition, the luciferase signal in assay [4] was 44 AU (inactive). Also, the z-score in assay [2] was -0.315 (inactive).
With `Cc1cc(O)cc(C)c1Cl`, the figures for the fold change in assay [1] (setting [8]) and in assay [1] (setting [9]) were 0.933 (inactive) and 1.14, respectively. The cell count came out at 10100 in assay [1] (setting [10]) and 10800 in assay [1] (setting [11]). Moreover, the remaining NAD in assay [3] is 10 nM (inactive). Moreover, the luciferase signal in assay [4] is 32 AU (inactive).
Consider `Cc1cccc(C(=O)O)c1O`, for which the fold change in assay [1] (setting [8]) is 0.963 (inactive); in assay [1] (setting [9]), 0.915. Moreover, the cell count in assay [1] (setting [10]) is 8670; in assay [1] (setting [11]), 9000. Also, the remaining NAD in assay [3] is 10 nM (inactive). Besides, the luciferase signal in assay [4] was 68 AU (inactive).
For `O=C(NCCN1CCOCC1)c1ccc(Cl)cc1`, the cell count in assay [1] (setting [11]) is 10300 and 10900 and 9280. Moreover, the molecule was classed as inactive in assay [5]. The z-score was 0.188 (inactive) and 0.694 (inactive) in assay [6] (setting [12]); 0.0884 and 0.188 in assay [6] (setting [13]); 0.645 (inactive) and 0.32 (inactive) in assay [2].
On to `O=c1c(-c2ccccc2)c1-c1ccccc1`, for which the fold change in assay [1] (setting [8]) was 0.804 (inactive); in assay [1] (setting [9]), 1.52. For the same molecule, the figures for the cell count in assay [1] (setting [10]) and in assay [1] (setting [11]) were 4690 and 5830, respectively. The z-score in assay [2] was -1.44 (inactive).
For `CCCOc1ccccc1-c1nc2n[nH]nc2c(=O)[nH]1`, in assay [7], the fold fluorescence was 6.79 [at 184.3 µM] (inactive). Besides, the molecule was classed as inactive in assay [5]. For the same molecule, the z-score in assay [6] (setting [12]) is 0.137 (inactive) and -0.665 (inactive); in assay [6] (setting [13]), -0.13 and -0.629; in assay [2], 0.78 (inactive) and -0.305 (inactive) and 1.09 (inactive). In addition, the remaining NAD in assay [3] was 10 nM (inactive).
On to `CC(C)NC[C@@H](O)COc1cccc2ccccc12`, for which the fold change in assay [1] (setting [8]) was 0.945 (inactive); in assay [1] (setting [9]), 0.937. The cell count stood at 8050 in assay [1] (setting [10]) and 8520 in assay [1] (setting [11]). For the same molecule, the remaining NAD in assay [3] was 10 nM (inactive). Further, the luciferase signal in assay [4] is 52 AU (inactive). The z-score in assay [2] is 0.54 (inactive).
On to `Oc1c(I)cc(I)c2cccnc12`, for which the fold change in assay [1] (setting [8]) is 0.894 (inactive); in assay [1] (setting [9]) it was 1.48. The cell count in assay [1] (setting [10]) was determined as 10900; in assay [1] (setting [11]) it was 12200. Further, the remaining NAD in assay [3] was 10 nM (inactive). In addition, the luciferase signal in assay [4] was 16 AU (inactive).
Take `COc1ccc(-c2cc(C(F)F)nn2-c2ccc(S(N)(=O)=O)cc2)cc1F`: the fold change was 0.791 (inactive) in assay [1] (setting [8]) and 2.48 in assay [1] (setting [9]). The cell count came to 10300 in assay [1] (setting [10]) and 13000 in assay [1] (setting [11]). Besides, the remaining NAD in assay [3] was 10 nM (inactive). Further, the luciferase signal in assay [4] is 44 AU (inactive).
For `C=Cc1c(C)c2cc3[nH]c(cc4nc(cc5nc(cc1[nH]2)C(C)=C5CCC(=O)O)C(CCC(=O)O)=C4C)c(C)c3C=C`, the values for the fold change in assay [1] (setting [8]) and in assay [1] (setting [9]) were 1.04 (inactive) and 1.36, respectively. Besides, the cell count in assay [1] (setting [10]) was determined as 9230; in assay [1] (setting [11]), 8840. In addition, the remaining NAD in assay [3] was 10 nM (inactive). In addition, the luciferase signal in assay [4] was 56 AU (inactive). Besides, the z-score in assay [2] was -0.23 (inactive).

For the origin of these results see PubChem BioAssay.
